Reference: PubChem BioAssay (NCI)
Compounds without any hit were thinned out: in the full panel of roughly 83,000, 20% have a hit.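 How to read the values: 0–100, growth inhibition (40 = 60% inhibited); 0, no net growth; -100 to 0, cell death (-40 = 40% of starting cells died; -100 = all dead).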 Values without a mark were called inactive. Calls of active or inactive are those of the source. How the source made its calls: active means growth percent below 10; inactive means the rest.

Columns and labels:
Experiment in all cases: NCI-60 one-dose screen, 48 h (100 = growth as untreated, 0 = no growth, -100 = all killed)
Settings in all cases: 10 µM unless noted
SR leukemia = system: SR leukemia
RPMI-8226 leukemia = system: RPMI-8226 leukemia
OVCAR-8 ovarian = system: OVCAR-8 ovarian
OVCAR-5 ovarian = system: OVCAR-5 ovarian
OVCAR-4 ovarian = system: OVCAR-4 ovarian
SK-OV-3 ovarian = system: SK-OV-3 ovarian
IGROV1 ovarian = system: IGROV1 ovarian
HS 578T breast = system: HS 578T breast
NCI/ADR-RES ovarian = system: NCI/ADR-RES ovarian
OVCAR-3 ovarian = system: OVCAR-3 ovarian

Compound	growth (SR leukemia)	growth (RPMI-8226 leukemia)	growth (OVCAR-8 ovarian)	growth (OVCAR-5 ovarian)	growth (OVCAR-4 ovarian)	growth (SK-OV-3 ovarian)	growth (IGROV1 ovarian)	growth (HS 578T breast)	growth (NCI/ADR-RES ovarian)	growth (OVCAR-3 ovarian)
O/N=C1\c2ccccc2-c2ccc(F)cc21	91.2%	85.8%	102%	93.8%	85.8%	97.3%	85.4%	120%	107%	–
CSc1nc(C)c(C(=O)CCN2CCN(c3ccccn3)CC2)s1	94.3%	80.1%	98.4%	104%	97.5%	102%	119%	102%	110%	–
CC1(O)CCCCCC1	92.5%	102%	102%	105%	107%	93.9%	103%	98.3%	102%	–
Clc1ccccc1C(c1ccccc1)(c1ccccc1)n1ccnc1	19.2%	18.7%	29.1%	57.8%	33.2%	69.3%	55.5%	–	33.1%	29.3%
O=C/C=C/c1ccc([N+](=O)[O-])cc1	87.1%	102%	100%	107%	104%	89.5%	101%	100%	99.6%	–
CC(=O)c1c(O)c(C)c(O)c2c1OC1=CC(=O)C(C(C)=O)C(=O)C12C (stereo not given)	58%	41.6%	92.7%	88.3%	–	98.8%	69.9%	–	63.4%	–
O=C1C=CC(=O)N1c1ccc(O)cc1	91.7%	91.9%	109%	105%	103%	106%	–	–	106%	119%
Cc1ccc(N2C(=O)C=CC2=O)cc1	66%	98.8%	110%	110%	107%	121%	–	–	104%	118%
O=C(NNc1ccccc1)OCc1ccccc1	47.1%	64.2%	61.4%	53.1%	112%	105%	58.7%	91.8%	55.2%	–
Cc1cc(=O)oc2cc(O)cc(O)c12	106%	111%	105%	96.4%	104%	104%	108%	–	108%	–
O=C(CCl)N1c2ccccc2Sc2c1ccc1ccccc21	12.9%	36.1%	64.2%	108%	–	106%	34.4%	82.1%	75.3%	74.3%
Oc1ccc(Cl)cc1Cc1cc(Cl)ccc1O	81.4%	-1.2% (active)	20.9%	–	38.7%	84.8%	41.1%	34.2%	4.47% (active)	9.92% (active)
N#CCc1cccc2ccccc12	100%	103%	105%	110%	–	113%	106%	122%	115%	120%
Fc1ccc(NCCS)cc1	88.9%	91%	103%	104%	102%	–	104%	115%	109%	107%
CCCC[n+]1c(/C=C\c2c(OC)cc(OC)cc2OC)ccc2ccccc21	-34.6% (active)	-25.6% (active)	-27.7% (active)	24.3%	9.07% (active)	-14.3% (active)	9.69% (active)	–	76.8%	–
NC(=S)N/N=C\c1nccc2c(C(F)(F)F)cccc12	-28.6% (active)	-13.9% (active)	11.1%	36%	–	11.4%	4.12% (active)	54.3%	0.716% (active)	15.3%
Nc1ccc(Oc2ccccc2)c(Cl)c1	92.1%	101%	95%	83.9%	–	91.6%	112%	91.7%	114%	113%
CC1CC(C)(C)OB(OC(C)CC(C)(C)OB2OC(C)CC(C)(C)O2)O1 (stereo not given)	96.9%	100%	102%	103%	111%	–	107%	121%	101%	76.6%
Nc1nc(-c2ccccc2)nc(N)c1N=O	27.4%	41%	54.3%	96.9%	83.9%	–	68.6%	65%	78.5%	27.7%
COc1cc(/C=C2\SC(=S)N(/C=C/c3nc4ccccc4[nH]c3=O)C2=O)cc(OC)c1OC	63.6%	86.2%	86.4%	88.3%	84.5%	76.3%	89.8%	74.4%	86.6%	–
COc1ccc(C(OCC2OC(n3ccc(NC(=O)c4ccccc4)nc3=O)C(O)C2O)(c2ccccc2)c2ccccc2)cc1 (stereo not given)	12.4%	3.08% (active)	29%	–	25.9%	75.1%	33.7%	61.7%	38.1%	45.6%
CN=C(N)N/N=C(\C)c1ccc2c(c1)Cc1ccccc1-2	-62.4% (active)	-20.7% (active)	-66.9% (active)	-69.1% (active)	–	-74.8% (active)	20.5%	–	-29.7% (active)	-88.1% (active)
OC(c1cc(C23CC4CC(CC(C4)C2)C3)nc2c(Cl)cc(Cl)cc12)C1CCCCN1 (stereo not given)	-60.1% (active)	-45.4% (active)	-53.9% (active)	-56% (active)	-78.2% (active)	-10.3% (active)	-61.7% (active)	-49.9% (active)	-51.2% (active)	–
N#Cc1c2ccccc2nc2ccccc12	103%	99.3%	93.9%	–	83.2%	116%	108%	103%	100%	110%
CC1(C)N=c2cc3c(cc2N1c1ccc(Cl)cc1)=Nc1ccccc1N3c1ccc(Cl)cc1	-41.9% (active)	-27.5% (active)	21%	25.5%	39.1%	59.4%	–	–	20.4%	35.9%
Clc1ccc(Cc2nc3ccccc3s2)cc1	84.4%	101%	102%	–	91%	128%	91.7%	100%	94.9%	98.1%
OCCOSCCO	90.1%	133%	106%	99.5%	102%	117%	112%	–	113%	–
Cc1oc2c(C)c3oc(=O)cc(C)c3cc2c1CCl	-10% (active)	54.4%	87.1%	77.3%	–	89.1%	94.3%	77.6%	83.7%	61.6%
Oc1cc(Cl)ccc1Cc1ccc(Cl)cc1O	59.1%	18.7%	64.6%	–	30.1%	90.8%	82.5%	–	–	40.2%
